# Shown are actives, neighbours in structure and some others; about 8.7% of the full set was active somewhere.
# Pf growth 48h: Primary qHTS for delayed death inhibitors of the malarial parasite plastid, 48 hour incubation. P. falciparum luciferase growth in erythrocytes, 48 h. Potency, µM (doses to about 28.7 µM), for inactives: at the highest dose activity change, negative = inhibition, actives largely listed as inhibitors. 310,000 tested, 5.9% active
#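 Parasite viability was followed by luminescence of a genomically integrated firefly luciferase. Cultures held 0.1% parasitemia at 2% hematocrit (final), incubated under 5% CO2 at 37 C.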
# Vaccinia mCherry: qHTS for Stage-Specific Inhibitors of Vaccinia Orthopoxvirus: mCherry Reporter Primary qHTS | Potency, µM (highest dose often 36.5 µM), inactives show at the top dose activity change, negative = inhibition, hits mostly inhibitors | Vaccinia virus mCherry reporter infection, fluorescence | 310,000 tested, 0.63% active; calls by dose curve; tested in A549 cells; further: nearly all actives have a fitted effect of over 35% in size
# AMA1 RON2 block: qHTS for Inhibitors of AMA1-RON; Towards Development of Antimalarial Drug Lead: Primary Screen. 360,000 tested, 0.2% active. Potency, µM (doses to about 58.2 µM), without a hit: at the highest dose activity change, negative = inhibition, usual class: inhibitors. AlphaScreen AMA1-biotinylated RON2 peptide binding;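 further: 0% = vehicle wells and -100% = peptide control; nearly all actives have a fitted effect of over 45% in size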
#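 AMA1 (3D7) with his tag at 25 nM final met compounds first, then biotinylated RON2 peptide at 25 nM; detection used donor plus acceptor beads, 10 µg/mL apiece, read by AlphaScreen after 30 min at room temperature.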
# Pf growth 96h: Primary qHTS for delayed death inhibitors of the malarial parasite plastid, 96 hour incubation | P. falciparum luciferase reporter growth, 96 h | Potency, µM (highest dose often 28.7 µM), for inactives: at the highest dose activity change, negative = inhibition, usual class: inhibitors | 320,000 tested, 6.9% active
#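 Infected RBCs, 2% Hct / 0.05% parasitemia final; luciferase-reporter P. falciparum; cpd 96 h, 37 C, 5% CO2; luciferase detection reagent; luminescence.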
# VACV Venus inh: qHTS for Stage-Specific Inhibitors of Vaccinia Orthopoxvirus: Venus Reporter Primary qHTS; Vaccinia virus Venus reporter expression, fluorescence; Potency, µM (top dose mostly 36.5 µM), without a hit: at the highest dose activity change, negative = inhibition, hits mostly inhibitors; 330,000 tested, 0.46% active; calls by dose curve; tested in A549 cells; further: nearly all actives have a fitted effect of over 30% in size
# * marks the source's active call; other numbers are inactive results; i = inactive; u = inconclusive; x = no result shown; [ ] = another dose, or the depositor's remark. Unless noted, the call rests on the fitted dose curve; in most records, active means well fitted curve in the direction sought with a large enough effect; inconclusive means small, poorly fitted or top-dose-only effect, or another doubt; inactive means no such curve, though single readings can be large; an effect the other way counts as inactive or inconclusive. Unless noted, on the % scale 0 is the no-effect control and ±100 the full control effect; potency means the concentration at half of the fitted maximal effect.
SMILES,Pf growth 48h,Vaccinia mCherry,AMA1 RON2 block,Pf growth 96h,VACV Venus inh
CCOC(=O)Nc1ccc2c(c1)N(C(=O)CCN(CC)CC)c1ccccc1CC2,u,x,-1%,84%,x
Cc1ccc(S(=O)(=O)N2CCN(C(=O)c3ccc(Br)o3)CC2)c(C)c1,6.6µM*,i,-11%,u,0%
Cc1cc(NCC2CCCCC2)nc2ccccc12,3.3µM*,u,0%,u,-19%
N#Cc1ccc(CSc2ncnc3c2cnn3Cc2ccccc2)cc1,u,-11%,14%,7.4µM*,-5%
CCC(=O)Oc1c(C(=O)CC)cc2c(C)cc(=O)oc2c1C,25%,-4%,-10%,45%,-12%
COc1ccc(C2(C(=O)NCC3Cc4cccc(-c5nc(C)cnc5C)c4O3)CCCC2)cc1 (centres undefined),x,-2%,x,x,0%
CC1(C)CC(CC(=O)O)(c2ccc(F)cc2)CCO1 (centres undefined),x,i,-2%,u,-5%
COc1ccccc1NC(=S)NC(NC(=O)CC(C)C)C(Cl)(Cl)Cl (centres undefined),15µM*,x,-7%,u,x
Cc1cccc(-c2cccc(C(=O)N3CCc4c(cnc(C)c4CNC(=O)c4cncs4)C3)c2)c1,x,-20%,x,x,-10%
c1ccc(OCCOc2cccc3cccnc23)cc1,50%,-22%,1%,10µM*,-22%
N#CC1=C(N)C(C#N)(C#N)[C@H](c2c(F)cccc2F)[C@H]2CC3(CC=C12)OCCO3,5.2µM*,x,20%,79%,x
COC(=O)C(CCSC)NC(=O)c1cc2c(n(-c3ccc(Cl)cc3)c1=O)CCCC2=O (centres undefined),x,-2%,x,x,-3%
CCOc1ccc(C(=O)C(CN2CCOCC2)c2ccccc2)cc1 (centres undefined),u,10µM*,-15%,u,u
Cc1ccc(-c2nc(CN(C)Cc3cccc4cnccc34)c(C)o2)s1,u,-28%,-2%,13µM*,u
COc1ccc(-c2nc3c(c4nnc(SC(C)C(=O)Nc5ccccc5)n24)COC(C)(C)C3)cc1 (centres undefined),u,i,-1%,u,-18%
Cc1cc(C)c2cc(C(c3nnnn3CC3CCCO3)N3CCN4CCCC4C3)c(=O)[nH]c2c1 (centres undefined),15µM*,i,0%,-2%[5.75 µM],-9%
C=CCn1c(SCC(=O)Nc2ccccc2)nnc1-c1cccc(S(=O)(=O)N2CCOCC2)c1,x,x,-6%,27%,-3%
COC(=O)c1cccc(C23CC4(C2)[C@H](CN(C)[C@@H]4c2ccccc2)C3c2ccc(C(F)(F)F)cc2)c1 (some centres undefined),9.3µM*,u,-19%,u,-16%
COC(=O)c1ccc(NC(=O)CCNS(=O)(=O)c2cccc3nsnc23)cc1,x,11%,x,x,4%
Cc1oc(-c2cccc(Br)c2)nc1Cn1c(=O)cc(-c2ccccc2)c2c(C)nn(C)c21,x,-2%,x,x,3%
COc1ccc(CCNC(=S)NCc2ccc(Cl)c(Cl)c2)cc1OC,u,-10%,-20%,25%,-8%
CC(C)(C)c1ccccc1NC(=S)NCc1ccccc1,u,i,2%,13µM*,-9%
COC(=O)c1cnn2c(C)c(Cc3c(C)cc(C)cc3C)c(C)nc12,x,15%,x,x,-7%
COc1ccc(S(=O)(=O)NCCc2sc(-c3cccnc3)nc2C)c(F)c1,x,-2%,x,x,5%
COc1ccccc1-n1cc(C(=O)c2cc(Cl)ccc2O)cc(C#N)c1=O,u,-1%,0%,u,6%
SMILES,Pf growth 48h,Vaccinia mCherry,AMA1 RON2 block,Pf growth 96h,VACV Venus inh
CCOC(=O)Nc1ccc2c(c1)N(C(=O)CCN(CC)CC)c1ccccc1S2=O (centres undefined),11%,10µM*,0%,82%,u
O=C(c1cc(Cl)ccc1Cl)N1CCN(c2ccccn2)CC1,8%,-9%,-2%,-18%,-5%
Cc1cc(O)c(C=Nc2ccc(N3CCOCC3)cc2)c(C)c1Cl,-2%,-2%,-2%,u,-5%
Oc1ccccc1/C=N/NC(=S)NC1CC2CC1C1C=CCC21 (centres undefined),3.3µM*,u,41%,1.9µM*,u
COc1ccccc1C1N(c2cc(Cl)ccc2OC)C(=O)C2CCCN21 (centres undefined),x,-10%,8%,-7%,0%
COc1cc(/C=C(/C(=O)c2cccs2)c2nc3ccccc3[nH]2)ccc1O,2.1µM*,x,26%,1.2µM*,x
CC(C)(C)c1cc[n+](C2=C([O-])c3ccccc3C(=O)/C2=N\S(=O)(=O)c2cccs2)cc1,1.3µM*,u,-10%,2.1µM*,u
COc1ccc(OC)c(CN2CCC(C(=O)N3CCOCC3)CC2)c1,0%,i,-12%,9.3µM*,-21%
Cc1ccc2cc(CN(CCN3CCCC3)C(=O)Nc3ccc(F)cc3)c(=O)[nH]c2c1C,13µM*,i,-10%,-11%,-12%
Cc1cc(C)c(/C=N/n2c(C)cc(C)c(C#N)c2=O)c(C)c1,u,-14%,-2%,10µM*,-14%
O=C1NC[C@H](Cc2ccc(O)cc2)N(CCc2cc(C(F)(F)F)cc(C(F)(F)F)c2)C1=O,x,-3%,-13%,x,-8%
O=C(COc1ccccc1)NC1CCN(Cc2ccccc2)CC1,u,x,0%,12%,x
CCS(=O)(=O)N1CCC(C(=O)NCCN2CCN(Cc3ccccc3)CC2)CC1,3%,-1%,0%,7%,-4%
COc1ccc(C(=O)N/N=C/c2ccc(OC(=O)c3ccccc3)cc2)cc1,15%,-8%,11%,72%,-5%
CC1CCN(S(=O)(=O)c2cc(C(=O)NC3(C)CCS(=O)(=O)C3)ccc2Br)CC1 (centres undefined),u,x,-4%,9.3µM*,x
COc1ccc(CCN2C(=O)CS/C2=N/NC(=O)c2ccccc2F)cc1OC,6%,-26%,13%,-35%,-25%
CCN(CC)S(=O)(=O)c1cccc(C(=O)NC(C)C(c2cccs2)N2CCCC2)c1 (centres undefined),-23%,-7%,-4%,-24%,-12%
Cc1ccc(CNC(=O)c2cnn(-c3cccc(C)c3)c2C2CCN(C(=O)OC(C)(C)C)CC2)cc1,x,-23%,x,x,-20%
Cc1ccc(C(C(=O)NC2CCCC2)N(C(=O)Cc2cccs2)c2ccc(C)c(C)c2)o1 (centres undefined),10µM*,-14%,-16%,10µM*,u
Cc1ccccc1CCNC(=O)c1cc(C2CC2)nc2c1cnn2C(C)C,12µM*,x,20%,13µM*,x
CS(=O)(=O)Nc1ccc(C2=NN(C(=O)c3ccco3)C(c3cccc(F)c3)C2)cc1 (centres undefined),13µM*,-8%,11%,u,-23%
N#CCSc1nc2c(c(=O)n1Cc1ccco1)C1(CCCC1)Cc1ccccc1-2,4%,-7%,-7%,u,-29%
C=CCNC(=O)C(=O)c1c(-c2ccccc2)[nH]c2ccccc12,13%,i,3%,u,-5%
c1ccc2c(c1)OCC(c1csc3ncnc(N4CCCC4)c13)O2 (centres undefined),x,x,-6%,9.3µM*,-10%
CC(=O)Nc1ccc(N=c2cc([N+](=O)[O-])cc(Cl)n2O)cc1,-19%,8.9µM*,95%,-1%,u

# Screening results deposited in PubChem BioAssay by National Center for Advancing Translational Sciences (NCATS).
